Experiment [1] is described as follows: binders of probe aFSTL3 on microarray, primary screen, stem cell growth factor project, biochemical, small-molecule microarray, fluorescence 635/667 (AID 1064).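 Note: measures binding of the biotinylated anti-FSTL3 antibody to printed compounds.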 The settings on record: higher = more signal.
Experiment [2] can be described thus: binders from COS7 lysate, DM2A8 probe, primary screen, torsin A project, cell lysate, small-molecule microarray, fluorescence 635/667 (AID 1065). The settings on record: higher = more signal, COS7 lysate expressing mutant human TOR1A.
Experiment [3] is described as follows: binders of probe aFGF2 on microarray, primary screen, stem cell growth factor project, biochemical, small-molecule microarray, fluorescence 635/667 (AID 1067).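 Note: measures binding of biotinylated aFGF2 protein to printed compounds on slides; z-score merges feature fluorescence and signal-to-noise across triplicate slides.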 Conditions: higher = more signal.
Experiment [4] is described as follows: binders of probe aFGF10 on microarray, primary screen, stem cell growth factor project, biochemical, small-molecule microarray, fluorescence 635/667 (AID 1071).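 Note: score merges 667 nm spot intensity and signal to noise from triplicate slides.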 Conditions: higher = more signal.
The target of experiment [5] is Neurogenic locus notch homolog protein 2 (Homo sapiens) (UniProt Q04721). Put plainly: Notch2 binders on small-molecule microarrays, primary screen, biochemical, small-molecule microarray, 635 nm fluorescence, stem cell growth factors (AID 1073). The settings on record: Notch2 binding, higher = more signal.
Experiment [6] has as its target Pro-neuregulin-1, membrane-bound isoform (Homo sapiens) (UniProt Q02297). In words: NRG1 binders on small-molecule microarrays, primary screen, psychiatric disease protein project, biochemical, small-molecule microarray, fluorescence 635/667 (AID 1075).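 Note: score combines 667 nm spot fluorescence with signal to noise.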 Conditions: NRG1 binding, 635 nm fluorescence, higher = more signal.
Experiment [7] deals with Neuregulin-1 EGF-like domain. In words: binders of neuregulin-1 EGF-like domain, primary screen, biochemical, small-molecule microarray, 635 nm fluorescence (AID 1081).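 Note: binding of the protein to compounds printed on small-molecule microarray slides.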 The settings on record: small-molecule microarray binding, higher = more signal.
Experiment [8] can be described thus: FRG1 promoter luciferase signal modulators, primary screen, FRG1 inhibition for FSHD, cell-based, C2C12 myotubes, firefly/Renilla luciferase, luminescence (AID 1084). Conditions: higher = more signal, called active from +8 up or from −8 down.
Experiment [9] in a line: binders of probe aFST on microarray, primary screen, stem cell growth factor project, biochemical, small-molecule microarray, fluorescence 635/667 (AID 1086).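 Note: score merges 667 nm fluorescence with signal-to-noise of each printed compound spot.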 The settings on record: higher = more signal.
Experiment [10] is described as follows: binders of probe aHhip on microarray, primary screen, stem cell growth factor project, biochemical, small-molecule microarray, fluorescence 635/667 (AID 1087).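 Note: score merges spot fluorescence at 667nm with spot signal to noise ratio.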 The settings on record: higher = more signal.
For experiment [11], the system named is PRMT1 (protein arginine N-methyltransferase 1). Put plainly: PRMT1 binders on small-molecule microarrays, primary screen, biochemical, small-molecule microarray, 635 nm fluorescence (AID 1088).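 Note: binding of Prmt1 protein to compounds spotted on small-molecule microarray slides.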 The settings on record: small-molecule microarray binding, higher = more signal.
Experiment [12] is described as follows: yeast growth modulation, basal conditions, primary screen, YJM789 clinical isolate, OD600, 24 h (AID 1089).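 Note: growth of clinical yeast isolate S. cerevisiae YJM 789 seeded 1000 cells per well; test concentration not given here.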 Conditions: S. cerevisiae YJM789 growth, higher = more signal, called active from +8 up or from −8 down.
Experiment [13] in a line: fission yeast growth modulation, primary screen, strain 972, OD600, 24 h, no modulator (AID 1090).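 Note: basal condition with compound alone and no growth modifier present; test concentration not given here.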 The settings on record: S. pombe 972 growth, higher = more signal, called active from +8 up or from −8 down.
The nature of experiment [14]: S. cerevisiae growth modulation with rapamycin, primary screen, strain BY4716, OD600, 96 h (AID 1091). Note: test concentration not given here. Conditions: higher = more signal, called active from +8 up or from −8 down.
For experiment [15], the target named is Torsin-1A-interacting protein 2 (Homo sapiens) (UniProt Q8NFQ8). In words: LULL1 binders on small-molecule microarray, primary screen, cell lysate, human LULL1 lysate, 635/667 nm fluorescence (AID 1092).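 Note: probe is lysate of COS7 cells overexpressing human LULL1; score merges per-feature 667 nm fluorescence with signal-to-noise.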 The settings on record: hLULL1 lysate binding, 635 nm fluorescence, higher = more signal.
Torsin-1A-interacting protein 2 (Homo sapiens), sequence (Q8NFQ8 whole entry, looked up): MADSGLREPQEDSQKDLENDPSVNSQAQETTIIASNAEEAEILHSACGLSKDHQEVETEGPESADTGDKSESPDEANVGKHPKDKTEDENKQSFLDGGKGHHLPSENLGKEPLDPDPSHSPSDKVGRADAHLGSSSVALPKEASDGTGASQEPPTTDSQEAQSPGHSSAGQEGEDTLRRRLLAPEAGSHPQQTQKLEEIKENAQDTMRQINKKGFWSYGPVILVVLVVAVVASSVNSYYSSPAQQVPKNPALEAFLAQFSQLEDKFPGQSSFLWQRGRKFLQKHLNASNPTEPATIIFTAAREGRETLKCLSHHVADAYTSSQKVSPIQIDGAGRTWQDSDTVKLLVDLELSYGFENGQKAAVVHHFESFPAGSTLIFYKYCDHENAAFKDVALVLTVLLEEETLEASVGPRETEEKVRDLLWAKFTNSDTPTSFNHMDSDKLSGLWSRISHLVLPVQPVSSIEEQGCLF
Experiment [16] is described as follows: E. coli growth modulation, two-sided OD650, primary screen, E. coli filamentation project, strain DRC41, 24 h (AID 1093).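 Note: MC1000 strain lacking acrAB efflux and sulA so SOS filamentation is blocked; test concentration not given here.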 Conditions: OD650, 24 h, higher = more signal, called active from +8 up or from −8 down.
Experiment [17] in a line: small-molecule microarray binders of probe aLefty2, primary screen, biochemical, biotinylated probe, 635/667 nm fluorescence (AID 1094).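 Note: score merges spot fluorescence near 667 nm with spot signal-to-noise ratio.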 Conditions: higher = more signal.
For experiment [18], the system named is Noggin (protein binding on small-molecule microarray). In words: Noggin binders on small-molecule microarray, primary screen, biochemical, 635/667 nm fluorescence (AID 1095).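 Note: score merges 667 nm feature fluorescence with signal to noise over triplicate slides.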 Conditions: 635 nm fluorescence, higher = more signal.
Experiment [19] addresses Neurogenic locus notch homolog protein 3 (Homo sapiens) (UniProt Q9UM47). Put plainly: NOTCH3 binders on small-molecule microarray, primary screen, biochemical, 635/667 nm fluorescence (AID 1096). The settings on record: NOTCH3 binding, 635 nm fluorescence, higher = more signal.
Experiment [20] in a line: small-molecule microarray binders of probe aEGFR, primary screen, biochemical, biotinylated probe, 635/667 nm fluorescence (AID 1097).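 Note: probe is a biotinylated anti-EGFR antibody binding compounds printed on slides; score combines fluorescence near 667 nm and signal to noise of each spot.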 The settings on record: higher = more signal.

Calls of active or inactive are those of the source.

Neurogenic locus notch homolog protein 3 (Homo sapiens), sequence (Q9UM47 whole entry, looked up): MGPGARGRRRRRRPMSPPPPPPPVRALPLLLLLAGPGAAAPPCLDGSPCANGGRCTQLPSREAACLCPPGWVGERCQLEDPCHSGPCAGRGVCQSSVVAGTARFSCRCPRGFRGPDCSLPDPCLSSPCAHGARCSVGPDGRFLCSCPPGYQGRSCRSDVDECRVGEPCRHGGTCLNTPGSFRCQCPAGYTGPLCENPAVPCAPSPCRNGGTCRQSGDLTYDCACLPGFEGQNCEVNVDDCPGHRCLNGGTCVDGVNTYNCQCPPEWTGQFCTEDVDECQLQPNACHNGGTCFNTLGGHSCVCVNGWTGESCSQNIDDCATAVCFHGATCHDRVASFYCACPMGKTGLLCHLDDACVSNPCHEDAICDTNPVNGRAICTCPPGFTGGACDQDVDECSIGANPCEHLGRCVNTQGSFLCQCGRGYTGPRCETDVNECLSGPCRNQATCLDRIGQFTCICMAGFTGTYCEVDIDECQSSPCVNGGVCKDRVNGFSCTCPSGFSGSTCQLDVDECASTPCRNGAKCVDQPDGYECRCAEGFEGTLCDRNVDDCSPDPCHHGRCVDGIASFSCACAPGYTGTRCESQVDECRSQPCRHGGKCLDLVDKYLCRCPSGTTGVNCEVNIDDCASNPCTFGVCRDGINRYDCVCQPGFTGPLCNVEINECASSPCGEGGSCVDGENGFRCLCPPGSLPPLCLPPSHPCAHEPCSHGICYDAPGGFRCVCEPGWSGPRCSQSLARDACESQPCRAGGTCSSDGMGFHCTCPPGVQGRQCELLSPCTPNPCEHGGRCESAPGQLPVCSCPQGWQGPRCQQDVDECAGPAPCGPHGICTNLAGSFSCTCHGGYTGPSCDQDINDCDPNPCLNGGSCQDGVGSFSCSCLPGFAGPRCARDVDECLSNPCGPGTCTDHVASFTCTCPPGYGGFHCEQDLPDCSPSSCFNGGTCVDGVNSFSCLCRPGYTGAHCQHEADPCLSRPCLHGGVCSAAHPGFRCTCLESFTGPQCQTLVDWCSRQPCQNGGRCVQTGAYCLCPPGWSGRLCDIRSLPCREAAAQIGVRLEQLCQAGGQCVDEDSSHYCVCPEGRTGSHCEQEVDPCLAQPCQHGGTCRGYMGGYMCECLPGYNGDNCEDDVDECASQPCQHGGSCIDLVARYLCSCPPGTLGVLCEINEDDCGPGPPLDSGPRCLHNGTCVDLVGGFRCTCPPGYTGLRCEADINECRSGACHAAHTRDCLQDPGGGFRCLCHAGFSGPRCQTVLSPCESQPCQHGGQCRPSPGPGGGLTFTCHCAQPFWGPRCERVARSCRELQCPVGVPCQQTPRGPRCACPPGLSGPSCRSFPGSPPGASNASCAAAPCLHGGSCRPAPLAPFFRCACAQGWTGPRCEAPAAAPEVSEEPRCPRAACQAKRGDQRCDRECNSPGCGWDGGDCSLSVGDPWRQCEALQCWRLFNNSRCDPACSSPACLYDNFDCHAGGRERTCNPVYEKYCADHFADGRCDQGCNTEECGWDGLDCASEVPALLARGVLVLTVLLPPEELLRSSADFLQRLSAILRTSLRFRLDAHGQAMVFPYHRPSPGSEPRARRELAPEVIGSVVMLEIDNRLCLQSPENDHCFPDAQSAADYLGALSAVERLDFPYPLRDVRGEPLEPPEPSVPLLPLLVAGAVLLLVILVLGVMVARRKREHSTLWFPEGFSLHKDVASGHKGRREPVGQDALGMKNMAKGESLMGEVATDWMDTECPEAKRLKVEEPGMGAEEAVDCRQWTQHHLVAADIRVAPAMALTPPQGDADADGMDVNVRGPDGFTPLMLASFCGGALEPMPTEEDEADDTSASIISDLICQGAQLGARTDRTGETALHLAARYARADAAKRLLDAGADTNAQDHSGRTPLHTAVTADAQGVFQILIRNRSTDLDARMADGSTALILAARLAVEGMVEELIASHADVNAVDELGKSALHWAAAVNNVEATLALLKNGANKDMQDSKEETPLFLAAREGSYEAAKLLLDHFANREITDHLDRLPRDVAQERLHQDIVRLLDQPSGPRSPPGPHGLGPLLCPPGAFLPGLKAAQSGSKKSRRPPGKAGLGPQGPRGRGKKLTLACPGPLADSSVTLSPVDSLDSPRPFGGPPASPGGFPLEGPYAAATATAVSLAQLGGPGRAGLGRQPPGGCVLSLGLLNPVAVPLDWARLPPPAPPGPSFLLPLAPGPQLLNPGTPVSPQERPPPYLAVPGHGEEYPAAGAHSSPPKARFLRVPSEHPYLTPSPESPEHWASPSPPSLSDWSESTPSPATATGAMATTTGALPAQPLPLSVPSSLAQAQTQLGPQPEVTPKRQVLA
Pro-neuregulin-1, membrane-bound isoform (Homo sapiens), sequence (Q02297 whole entry, looked up, the tested form may be a part, canonical isoform): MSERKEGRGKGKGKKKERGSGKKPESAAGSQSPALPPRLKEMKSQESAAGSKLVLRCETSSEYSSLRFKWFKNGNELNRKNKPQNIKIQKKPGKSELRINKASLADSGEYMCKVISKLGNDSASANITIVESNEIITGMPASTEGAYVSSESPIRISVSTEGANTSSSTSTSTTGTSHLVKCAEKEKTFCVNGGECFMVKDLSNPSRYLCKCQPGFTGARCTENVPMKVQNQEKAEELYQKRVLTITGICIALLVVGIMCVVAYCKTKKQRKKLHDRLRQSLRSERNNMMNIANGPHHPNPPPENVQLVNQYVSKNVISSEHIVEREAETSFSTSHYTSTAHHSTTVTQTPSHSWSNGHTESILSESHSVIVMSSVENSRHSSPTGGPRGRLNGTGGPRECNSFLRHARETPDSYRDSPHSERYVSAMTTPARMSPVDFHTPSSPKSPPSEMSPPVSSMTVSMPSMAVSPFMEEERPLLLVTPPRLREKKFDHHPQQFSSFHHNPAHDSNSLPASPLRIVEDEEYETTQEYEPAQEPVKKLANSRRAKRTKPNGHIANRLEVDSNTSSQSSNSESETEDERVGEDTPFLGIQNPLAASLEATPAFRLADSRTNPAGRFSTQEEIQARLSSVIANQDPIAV

For the compound `CC1CC/C=C\[C@H]2OC34C=CCN(CCN5CCOCC5)C(=O)[C@H]3N(CCCCCO)C(=O)[C@@H]4C2C(=O)O1` (stereo not given in full), the composite z-score in experiment [1] is -0.0823; in experiment [2], -0.368; in experiment [3], -0.21; in experiment [4], -1.05; in experiment [5], -0.777; in [6], -0.85. In addition, the composite z-score in experiment [7] was -0.358; in [9], -0.633; in experiment [10], -0.216; in experiment [11], -0.632; in experiment [15], -1.13; in experiment [17] it was -0.339. The figures for the composite z-score in experiment [18], in experiment [19] and in [20] were -1.02, -1.17 and -0.158, respectively. Further, the z-score in experiment [8] was 0.209 (inactive); in [12], -0.631 (inactive); in experiment [13] it was -0.726 (inactive); in [14] it was -0.206 (inactive); in [16], -0.497 (inactive).
Consider `COCCOC(=O)N1C(=O)[C@@]2(c3cc(C#Cc4ccc(OC)cc4)ccc31)[C@H](c1ccc(OCCO)cc1)N1[C@H](c3ccccc3)[C@H](c3ccccc3)OC(=O)[C@H]1[C@@H]2C(=O)N1CCc2cc(OC)c(OC)cc2C1`, for which the composite z-score is -0.327 in experiment [1]; 0.514 in experiment [2]; 0.0051 in [3]; 0.214 in experiment [4]; 0.871 in experiment [5]; 0.424 in experiment [6]. Moreover, the composite z-score in experiment [7] is 0.981; in [9], 0.225; in experiment [10], 0.232; in experiment [11], 1.56; in experiment [15], 0.434; in [17], -0.202. In addition, the composite z-score in [18] is 1.28; in experiment [19] it was 1.12; in experiment [20], -0.02. For the same compound, the z-score is -0.948 (inactive) in [8]; 2.81 (inactive) in [12]; 1.39 (inactive) in experiment [13]; 7.07 (inactive) in experiment [14]; 1.56 (inactive) in [16].
Consider `COC(=O)[C@@]1(Cc2ccc(F)cc2)[C@H]2c3cc(C(=O)N4CCCC4)n(Cc4ccc(Cl)c(C(F)(F)F)c4)c3C[C@H]2CN1C(=O)c1ccccc1`, for which the composite z-score is 2 in [1]; 0.554 in experiment [2]; 0.713 in experiment [3]; 1.04 in experiment [4]; 1.73 in [5]; 1.61 in [6]. The composite z-score in experiment [7] is 1.14; in [9], 2.44; in experiment [10], 3.55; in experiment [11], 0.444; in experiment [15], 3.26; in [17], 1.12. Besides, the composite z-score in experiment [18] was -0.21; in experiment [19], 1.07; in [20], 0.915. In addition, the z-score was 0.339 (inactive) in [8]; 0.307 (inactive) in experiment [12]; 2.12 (inactive) in experiment [13]; 3.84 (inactive) in experiment [14]; -0.482 (inactive) in [16].
In the case of `CCN(CC)c1ccc(N2CC=CC34O[C@@H]5/C=C\CCC(C)OC(=O)C5[C@H]3C(=O)N(CCCCCCO)[C@@H]4C2=O)cc1` (stereo not given in full), the composite z-score in experiment [1] was 0.142; in [2], 0.19; in [3], -0.0766; in experiment [4], 0.69; in [5], -0.498; in [6], 0.374. The composite z-score in experiment [7] is 1.4; in experiment [9] it was -0.32; in experiment [10], 0.0373; in experiment [11], -0.661; in experiment [15], 0.989; in [17], -0.204. Also, the values for the composite z-score in [18], in [19] and in [20] were -0.668, -0.318 and -0.21, respectively. In addition, the z-score in experiment [8] was 0.316 (inactive); in experiment [12] it was -0.13 (inactive); in experiment [13], -0.147 (inactive); in experiment [14], 0.252 (inactive); in experiment [16] it was 0.477 (inactive).
Consider `O=C1OCCC/C=C\[C@H]2OC34C=CCN(Cn5nnc6ccccc65)C(=O)[C@H]3N(CCCO)C(=O)[C@@H]4C12` (stereo not given in full), for which the composite z-score in experiment [1] is 0.415; in [2] it was -0.652; in [3] it was -0.017; in experiment [4], -1; in experiment [5] it was -0.936; in experiment [6], 0.995. For the same compound, the composite z-score was 1.13 in [7]; -1.28 in experiment [9]; -0.271 in experiment [10]; 1.19 in experiment [11]; 3.64 in [15]; -0.225 in [17]. Besides, the composite z-score in [18] was -0.9; in experiment [19] it was -0.0127; in experiment [20] it was -0.232. Further, the z-score was -0.126 (inactive) in [8]; -0.57 (inactive) in experiment [12]; 0.0555 (inactive) in experiment [13]; -0.264 (inactive) in experiment [14]; 0.123 (inactive) in [16].

Values taken from PubChem BioAssay.
